Screening results deposited in PubChem BioAssay by The Scripps Research Institute Molecular Screening Center.
A selection: hits, their analogues and other compounds. The true share with any hit is near 1.1%.
HTR5A ag: HTR5A agonists in luminescence cell assay, primary screen, counter-screen for OPRM1-OPRD1 heterodimer agonist project, full-deck HTS | 5-hydroxytryptamine receptor 5A (Homo sapiens), P47898 | cell-based | activation, % at 9.3 µM | 340,000 tested, 0.61% active | AID 504692, 2011; in the data active means activation mostly above about 9.5%, no sharp cut-off; inactive means mostly below about 7.6%
Target sequence (P47898 whole entry, looked up): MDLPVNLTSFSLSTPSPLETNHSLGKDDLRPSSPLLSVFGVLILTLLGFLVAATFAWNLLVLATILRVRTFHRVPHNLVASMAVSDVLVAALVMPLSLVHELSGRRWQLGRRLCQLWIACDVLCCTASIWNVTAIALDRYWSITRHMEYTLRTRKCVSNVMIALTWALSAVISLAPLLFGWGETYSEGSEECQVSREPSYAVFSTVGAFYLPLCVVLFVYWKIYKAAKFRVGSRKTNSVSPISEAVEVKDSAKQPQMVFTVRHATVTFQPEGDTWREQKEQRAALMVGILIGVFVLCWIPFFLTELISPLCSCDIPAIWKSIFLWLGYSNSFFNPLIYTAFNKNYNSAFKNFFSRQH
OPRM1-OPRD1 ag: agonists of OPRM1-OPRD1 heterodimerization, primary screen, cell-based, luminescence | activation, % at 9.3 µM | AID 504326, 2011 | Mu-type opioid receptor (Homo sapiens) + Delta-type opioid receptor (Homo sapiens), … | cells | 340,000 tested, 0.3% active
HTR5A inv ctr: HTR5A inverse agonists in luminescence cell assay, primary screen, counter-screen for OPRM1-OPRD1 heterodimer inverse agonist project, full-deck HTS. 5-hydroxytryptamine receptor 5A (Homo sapiens), P47898. HTR5A cell line, inverse agonism. inhibition, % at 9.3 µM. 340,000 tested, 0.083% active. AID 504634, 2011; in the data active means inhibition mostly above about 23%, no sharp cut-off; inactive means mostly below about 18%
OPRM1-OPRD1 inv: inverse agonists of MOR-DOR heterodimerization, primary screen, cell-based, luminescence; cell-based MOR-DOR heterodimer luminescence, inverse agonism; AID 504357, 2011; 340,000 tested, 0.21% active; Mu-type opioid receptor (Homo sapiens) + Delta-type opioid receptor (Homo sapiens), …; inhibition, % at 9.3 µM; in the data active means inhibition above about 22%, passing the limit was not always enough
OPRM1-D1 ag cf: agonists of MOR-DOR heterodimerization, confirmation, cell-based, luminescence; shares compounds with OPRM1-OPRD1 ag; cells, luminescence complementation; activation, % at 9.3 µM; 830 tested, 45% active
HTR5A ag ctr2: HTR5A agonists in cells, counter-screen for OPRM1-OPRD1 heterodimer agonist project, cell-based, luminescence; shares compounds with OPRM1-OPRD1 ag; HTR5A agonist counterscreen; activation, % at 9.3 µM; 830 tested, 8% active; in the data active means activation above about 17%
Numbers stand for hits; – = inactive; · = no result given. Unless noted, no stated cut-off is given here; in the data, active means activation above about 18%; inactive means the rest.

SMILES	HTR5A ag	OPRM1-OPRD1 ag	HTR5A inv ctr	OPRM1-OPRD1 inv	OPRM1-D1 ag cf	HTR5A ag ctr2
COC(=O)c1[nH]c2ccc(F)cc2c1NC(=O)Nc1ccc(OC)cc1	–	22.9	–	–	–	–
CCCCCCn1c2c(c(=N)c3c1CCC3)CCC2	–	–	–	–	·	·
CCOC(=O)c1ccc(Nc2nc(N3CCOCC3)nc(N3CCOCC3)n2)cc1	–	–	–	–	·	·
O=C(NCCc1c[nH]c2ccccc12)C(=O)NCC1OCCN1S(=O)(=O)c1ccc(Cl)cc1 (stereo not drawn)	–	–	–	–	·	·
COc1ccc(S(=O)(=O)/N=C2\C=C(Nc3ccc(O)cc3)C(=O)c3ccccc32)cc1	–	21.3	–	–	–	–
Cc1noc(C)c1COc1ccc(CC(=O)NCCc2ccccc2)cc1	–	–	–	–	·	·
CCc1c(N)nc(N)nc1Nc1ccccc1C	–	21.0	–	–	–	–
Cc1cccc(NC(=S)NCC(c2cccnc2)N(C)C)c1C (stereo not drawn)	–	416	–	–	412	–
CCCC1(C(=O)O)NC(c2cccc(OC)c2O)C2C(=O)N(c3ccccc3)C(=O)C21 (stereo not drawn)	–	–	–	–	·	·
COC(=O)c1[nH]c2ccc(C)cc2c1NC(=O)Nc1ccc(OC)cc1	–	–	–	–	·	·
CCn1nc(C(=O)OCC(=O)c2c[nH]c3ccccc23)c2ccccc2c1=O	–	–	–	–	·	·
CC(C)(C)c1cc(C(=O)NNC(=O)Nc2cccc(Cl)c2)n(Cc2ccccc2)n1	–	25	–	–	–	–
CCCc1nnc(NC(=S)Nc2ccccc2)s1	–	–	–	–	·	·
Cc1ccc(S(=O)(=O)NC2c3cccc4cccc(c34)C2Sc2nc(C)cc(C)n2)cc1 (stereo not drawn)	–	–	–	–	·	·
O=C(N/N=C/c1c(O)ccc2ccccc12)c1ccc(Br)o1	–	24	–	–	–	–
Cc1nc(NCC(c2ccccc2)N(C)C)c2c(C)c(C)sc2n1 (stereo not drawn)	–	37.4	–	–	47.8	–
NC(N)=NC(=O)c1nc(Cl)c(N2CCCCCC2)nc1N	–	72	–	–	95	–
CN1CCN(c2ccc(NC(=O)COc3ccc4ccccc4c3)cc2)CC1	–	–	–	–	·	·
CC(C)Cn1nc(C(=O)NCc2ccccc2CN2CCCC2)c2ccccc2c1=O	–	162.9	–	–	–	–
CCCc1cc(C(=O)NNC(=S)NCC2CCCO2)cs1 (stereo not drawn)	–	–	–	–	·	·
COC(=O)C1=C(C)N(Cc2ccccc2)C(=NCc2cccc(C(F)(F)F)c2)N[C@H]1c1cccc(F)c1	–	23	–	–	–	21
Cc1cc(/C=C2\SC(=S)N(C)C2=O)c(C)n1-c1cccc(O)c1	–	30	–	–	–	–
Cc1occc1C(=O)N/N=C/c1ccc(-c2ccccc2)cc1	–	19.9	–	–	60.2	–
C/C(=N\NC(=O)c1cccc(S(=O)(=O)Nc2cccc(Cl)c2)c1)c1cccs1	–	20.3	–	–	–	–
Cc1ccc(S(=O)(=O)Nc2cccc(C(=O)NCC(c3ccccc3)N(C)C)c2)cc1F (stereo not drawn)	–	50.5	–	–	–	–
SMILES	HTR5A ag	OPRM1-OPRD1 ag	HTR5A inv ctr	OPRM1-OPRD1 inv	OPRM1-D1 ag cf	HTR5A ag ctr2
COc1ccc(CNCc2cn(-c3cccc(F)c3)nc2-c2ccc(C)o2)cc1	–	120.0	–	–	–	–
CC(C)c1ccc(NC(=O)CNCC(c2ccccc2)N(C)C)cc1 (stereo not drawn)	–	–	–	–	·	·
CSCCC(NS(=O)(=O)c1ccc(C)cc1)C(=O)N1CCN(C(c2ccccc2)c2ccccc2)CC1 (stereo not drawn)	–	57.1	–	–	–	–
Cc1ccc(C)c(NC(=S)NCC(c2ccccc2)N(C)C)c1 (stereo not drawn)	–	265	–	–	361	–
O=C(Nc1ccc(Cl)cc1)C1CCCN(c2ncnc3c2nc2n3CCCCC2)C1 (stereo not drawn)	–	–	–	–	·	·
Cc1ccc2c(NC(=S)NC(=O)c3ccccc3)cccc2n1	–	–	–	–	·	·
Cc1ccc(-c2cc(C(=O)Nc3ccncc3)c3ccccc3n2)cc1	–	28	–	–	–	–
CC1=C/C(=C(/c2cc(C)c(O)c(Br)c2)c2ccccc2S(=O)(=O)O)C=C(Br)C1=O	–	–	–	–	·	·
COCC(C)NC(=O)CCc1nnc(C2(c3ccc(Cl)cc3)CCC2)o1 (stereo not drawn)	–	–	–	–	·	·
Cc1ccc(Nc2nc(N/N=C/c3c[nH]c4ccccc34)nc(N3CCOCC3)n2)cc1	–	18.8	–	–	–	–
CC(Sc1nc(N)cc(=O)[nH]1)C(=O)NC1CCCCC1 (stereo not drawn)	–	–	–	–	·	·
COc1cc2ccccc2cc1C(=O)NCC(c1cccs1)N(C)C (stereo not drawn)	–	72	–	–	–	–
COC(=O)c1ccccc1NC(=O)COC(=O)/C=C/c1ccco1	–	21	–	–	–	–
O=C1C(Cl)=C(N2CCOCC2)C(=O)N1c1cccc(Cl)c1	–	–	–	–	·	·
CC(C(=O)NC1=NCCS1)N1C(=O)c2ccccc2C1=O (stereo not drawn)	–	–	–	–	·	·
Oc1ccccc1C1SC(c2ccccc2O)SC(c2ccccc2O)S1 (stereo not drawn)	–	22	–	–	20	–
O=C(C1=C(c2ccccc2)C(=O)c2ccccc2C1=O)c1ccccc1	–	20.2	–	–	–	–
COc1ccc(N2C(=S)N=C(Nc3ccccc3)C23CCCCC3)cc1	–	28.9	–	–	–	–
CCn1c(=O)c(C(=O)NCc2cccnc2)c(O)c2ccccc21	–	19	–	–	29	–
CCCc1cc(=O)[nH]c(SCC(=O)N2CCCc3ccccc32)n1	–	–	–	–	·	·
O=[N+]([O-])c1ccc(Sc2ccccn2)nc1	–	–	–	–	·	·
COc1cc(/C=C2\N=C3CCCCCN3C2=O)ccc1O	–	–	–	–	·	·
